# Laboratory results published in PubChem BioAssay AID1159580 (chemical genetic matrix, 2015).
# The campaign covered roughly 5,500 compounds. About 2,000 (36%) were called active. Inconclusive results (about 18%) are left out. The list shows a part of the results. Unmarked numbers belong to inactive results. No stated cut-off is given here; in the data, active means normalized growth mostly below about 0.91 (no sharp cut-off); inconclusive means no clear call, values can overlap the other calls; inactive means mostly above about 0.92.
# Experiment: chemical genetic growth profiling, strain panel (AID 1159580);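 further: tested at 20 µM; growth read once vehicle control cultures reached saturation at 30 °C; 1 = growth at the plate median or of vehicle wells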
# Settings: growth OD
compound,measurement,setting,value
O=C1c2ccccc2C(=O)c2c1ccc(O)c2O,normalized growth,"S. cerevisiae deletion strains, locus YJL187C, strain SWE1, stronger effect = lower value",0.524 (active)
same,normalized growth,"S. cerevisiae deletion strains, locus YJR066W, strain TOR1, stronger effect = lower value",0.565 (active)
same,normalized growth,"S. cerevisiae deletion strains, locus YKL009W, strain mrt4, stronger effect = lower value",0.907
same,normalized growth,"S. cerevisiae deletion strains, locus YKL068W, stronger effect = lower value",0.854 (active)
same,normalized growth,"S. cerevisiae deletion strains, locus YKL085W, strain MDH1 (second series), stronger effect = lower value",0.868 (active)
same,normalized growth,"S. cerevisiae deletion strains, locus YKL085W, strain MDH1, stronger effect = lower value",0.868 (active)
same,normalized growth,"S. cerevisiae deletion strains, locus YKL160W, strain elf1, stronger effect = lower value",0.568 (active)
same,normalized growth,"S. cerevisiae deletion strains, locus YKL190W, strain CNB1, stronger effect = lower value",0.286 (active)
same,normalized growth,"S. cerevisiae deletion strains, locus YKR001C, strain vps1, stronger effect = lower value",0.26 (active)
same,normalized growth,"S. cerevisiae deletion strains, locus YKR026C, strain gcn3, stronger effect = lower value",0.744 (active)
same,normalized growth,"S. cerevisiae deletion strains, locus YKR091W, strain srl3, stronger effect = lower value",0.714 (active)
same,normalized growth,"S. cerevisiae deletion strains, locus YLL001W, strain dnm1, stronger effect = lower value",0.492 (active)
same,normalized growth,"S. cerevisiae deletion strains, locus YLL026W, stronger effect = lower value",0.576 (active)
same,normalized growth,"S. cerevisiae deletion strains, locus YLL041C, strain sdh2, stronger effect = lower value",0.733 (active)
same,normalized growth,"S. cerevisiae deletion strains, locus YLR027C, strain aat2, stronger effect = lower value",0.578 (active)
same,normalized growth,"S. cerevisiae deletion strains, locus YLR039C, strain RIC1, stronger effect = lower value",0.149 (active)
same,normalized growth,"S. cerevisiae deletion strains, locus YLR058C, strain SHM2, stronger effect = lower value",0.203 (active)
same,normalized growth,"S. cerevisiae deletion strains, locus YLR102C, strain apc9, stronger effect = lower value",0.516 (active)
same,normalized growth,"S. cerevisiae deletion strains, locus YLR113W, strain HOG1, stronger effect = lower value",0.56 (active)
same,normalized growth,"S. cerevisiae deletion strains, locus YLR221C, strain rsa3, stronger effect = lower value",0.538 (active)
same,normalized growth,"S. cerevisiae deletion strains, locus YLR258W, strain gsy2, stronger effect = lower value",0.58 (active)
same,normalized growth,"S. cerevisiae deletion strains, locus YLR262C, strain YPT6 (second series), stronger effect = lower value",0.201 (active)
same,normalized growth,"S. cerevisiae deletion strains, locus YLR268W, strain sec22, stronger effect = lower value",0.194 (active)
same,normalized growth,"S. cerevisiae deletion strains, locus YLR320W, strain mms22, stronger effect = lower value",0.374 (active)
same,normalized growth,"S. cerevisiae deletion strains, locus YLR342W, strain FKS1, stronger effect = lower value",0.453 (active)
same,normalized growth,"S. cerevisiae deletion strains, locus YLR357W, strain rsc2, stronger effect = lower value",0.579 (active)
same,normalized growth,"S. cerevisiae deletion strains, locus YLR370C, strain arc18, stronger effect = lower value",0.539 (active)
same,normalized growth,"S. cerevisiae deletion strains, locus YLR371W, strain rom2, stronger effect = lower value",0.316 (active)
same,normalized growth,"S. cerevisiae deletion strains, locus YLR384C, strain iki3, stronger effect = lower value",0.574 (active)
same,normalized growth,"S. cerevisiae deletion strains, locus YLR418C, strain cdc73, stronger effect = lower value",0.225 (active)
same,normalized growth,"S. cerevisiae deletion strains, locus YML016C, strain PPZ1, stronger effect = lower value",0.195 (active)
same,normalized growth,"S. cerevisiae deletion strains, locus YML032C, strain rad52, stronger effect = lower value",0.487 (active)
same,normalized growth,"S. cerevisiae deletion strains, locus YML120C, strain ndi1, stronger effect = lower value",0.602 (active)
same,normalized growth,"S. cerevisiae deletion strains, locus YML124C, strain tub3, stronger effect = lower value",0.547 (active)
same,normalized growth,"S. cerevisiae deletion strains, locus YMR058W, strain fet3, stronger effect = lower value",0.444 (active)
same,normalized growth,"S. cerevisiae deletion strains, locus YMR078C, strain ctf18, stronger effect = lower value",0.455 (active)
same,normalized growth,"S. cerevisiae deletion strains, locus YMR125W, strain sto1, stronger effect = lower value",0.773 (active)
same,normalized growth,"S. cerevisiae deletion strains, locus YMR129W, stronger effect = lower value",0.69 (active)
same,normalized growth,"S. cerevisiae deletion strains, locus YMR205C, strain PFK2, stronger effect = lower value",0.423 (active)
same,normalized growth,"S. cerevisiae deletion strains, locus YMR223W, strain ubp8, stronger effect = lower value",0.408 (active)
same,normalized growth,"S. cerevisiae deletion strains, locus YMR231W, strain pep5, stronger effect = lower value",0.641 (active)
same,normalized growth,"S. cerevisiae deletion strains, locus YMR263W, strain SAP30, stronger effect = lower value",0.295 (active)
same,normalized growth,"S. cerevisiae deletion strains, locus YMR307W, strain GAS1, stronger effect = lower value",0.167 (active)
same,normalized growth,"S. cerevisiae deletion strains, locus YNL067W, strain RPL9B, stronger effect = lower value",0.324 (active)
same,normalized growth,"S. cerevisiae deletion strains, locus YNL071W, strain lat1, stronger effect = lower value",0.386 (active)
same,normalized growth,"S. cerevisiae deletion strains, locus YNL128W, strain TEP1, stronger effect = lower value",0.216 (active)
same,normalized growth,"S. cerevisiae deletion strains, locus YNL153C, strain GIM3, stronger effect = lower value",0.28 (active)
same,normalized growth,"S. cerevisiae deletion strains, locus YNL183C, strain NPR1, stronger effect = lower value",0.596 (active)
same,normalized growth,"S. cerevisiae deletion strains, locus YNL209W, strain ssb2, stronger effect = lower value",0.265 (active)
same,normalized growth,"S. cerevisiae deletion strains, locus YNL233W, strain BNI4, stronger effect = lower value",0.246 (active)
same,normalized growth,"S. cerevisiae deletion strains, locus YNL248C, strain rpa49, stronger effect = lower value",0.458 (active)
same,normalized growth,"S. cerevisiae deletion strains, locus YNL250W, strain rad50, stronger effect = lower value",0.895 (active)
same,normalized growth,"S. cerevisiae deletion strains, locus YNL271C, strain bni1, stronger effect = lower value",0.828 (active)
same,normalized growth,"S. cerevisiae deletion strains, locus YNL298W, strain CLA4, stronger effect = lower value",0.775 (active)
same,normalized growth,"S. cerevisiae deletion strains, locus YNL307C, strain MCK1, stronger effect = lower value",0.188 (active)
same,normalized growth,"S. cerevisiae deletion strains, locus YNL322C, strain KRE1 (second series), stronger effect = lower value",0.726 (active)
same,normalized growth,"S. cerevisiae deletion strains, locus YNR049C, strain mso1, stronger effect = lower value",0.659 (active)
same,normalized growth,"S. cerevisiae deletion strains, locus YNR052C, strain pop2, stronger effect = lower value",0.218 (active)
same,normalized growth,"S. cerevisiae deletion strains, locus YOL012C, strain htz1",0.219
same,normalized growth,"S. cerevisiae deletion strains, locus YOL147C, strain pex11, stronger effect = lower value",0.362 (active)
same,normalized growth,"S. cerevisiae deletion strains, locus YOR001W, strain rrp6, stronger effect = lower value",0.608 (active)
same,normalized growth,"S. cerevisiae deletion strains, locus YOR061W, strain CKA2, stronger effect = lower value",0.237 (active)
same,normalized growth,"S. cerevisiae deletion strains, locus YOR069W, strain VPS5, stronger effect = lower value",0.314 (active)
same,normalized growth,"S. cerevisiae deletion strains, locus YOR070C, strain gyp1, stronger effect = lower value",0.496 (active)
same,normalized growth,"S. cerevisiae deletion strains, locus YOR080W, strain dia2, stronger effect = lower value",0.638 (active)
same,normalized growth,"S. cerevisiae deletion strains, locus YOR083W, strain WHI5, stronger effect = lower value",0.475 (active)
same,normalized growth,"S. cerevisiae deletion strains, locus YOR106W, strain vam3, stronger effect = lower value",0.302 (active)
same,normalized growth,"S. cerevisiae deletion strains, locus YOR136W, strain idh2, stronger effect = lower value",0.433 (active)
same,normalized growth,"S. cerevisiae deletion strains, locus YOR144C, strain elg1, stronger effect = lower value",0.561 (active)
same,normalized growth,"S. cerevisiae deletion strains, locus YOR184W, strain ser1, stronger effect = lower value",0.209 (active)
same,normalized growth,"S. cerevisiae deletion strains, locus YOR231W, strain MKK1, stronger effect = lower value",0.707 (active)
same,normalized growth,"S. cerevisiae deletion strains, locus YOR265W, strain rbl2, stronger effect = lower value",0.503 (active)
same,normalized growth,"S. cerevisiae deletion strains, locus YOR270C, strain vph1, stronger effect = lower value",0.278 (active)
same,normalized growth,"S. cerevisiae deletion strains, locus YOR290C, strain snf2, stronger effect = lower value",0.41 (active)
same,normalized growth,"S. cerevisiae deletion strains, locus YOR316C, strain cot1, stronger effect = lower value",0.474 (active)
same,normalized growth,"S. cerevisiae deletion strains, locus YPL051W, strain arl3, stronger effect = lower value",0.295 (active)
same,normalized growth,"S. cerevisiae deletion strains, locus YPL078C, strain atp4, stronger effect = lower value",0.471 (active)
same,normalized growth,"S. cerevisiae deletion strains, locus YPL106C, strain sse1, stronger effect = lower value",0.502 (active)
same,normalized growth,"S. cerevisiae deletion strains, locus YPL240C, strain hsp82, stronger effect = lower value",0.613 (active)
same,normalized growth,"S. cerevisiae deletion strains, locus YPL256C, strain CLN2, stronger effect = lower value",0.749 (active)
same,normalized growth,"S. cerevisiae deletion strains, locus YPR119W, strain clb2, stronger effect = lower value",0.558 (active)
same,normalized growth,"S. cerevisiae deletion strains, locus YPR141C, strain kar3, stronger effect = lower value",0.854 (active)
same,normalized growth,"S. cerevisiae deletion strains, locus YPR163C, strain tif3, stronger effect = lower value",0.214 (active)
same,normalized growth,"S. cerevisiae deletion strains, locus YPR167C, strain met16, stronger effect = lower value",0.377 (active)
same,normalized growth,"S. cerevisiae deletion strains, strain wtn01, stronger effect = lower value",0.295 (active)
same,normalized growth,"S. cerevisiae strains, strain wild type, stronger effect = lower value",0.166 (active)
